HCMV inh – inhibitors of human cytomegalovirus. AID 1259415. activity change, negative = inhibition, % at 57.5 µM. HFF cells, HCMV-luciferase reporter, 72 h; hits give low values. 410,000 compounds, 4.5% hits; in the data active means activity change below about -60%; inconclusive means no clear call, values can overlap the other calls; inactive means above about -39%
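Inhibition of viral replication was scored as loss of reporter luminescence in HFFs infected with HCMV-luciferase (MOI 1 PFU/cell) for 72 h; compounds tested at 2 doses, normalized to buffer and Salinomycin controls.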
HCV inhibitor – inhibitors of hepatitis C virus infection; Potency, µM (top dose mostly 41.8 µM), actives largely listed as inhibitors; AID 651820; 340,000 compounds, 3.4% hits; Huh7.5.1 HCVcc-Cre infection, luciferase reporter, 44 h; active means well fitted inhibition curve with a large enough effect; inconclusive means small, poorly fitted or top-dose-only effect, or another doubt; inactive means no such curve, though single readings can be large or run the other way
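Reporter virus HCVcc-Cre (~0.5 moi) infects cells exposed to compound; seeding density 1,000 cells/well with 4 h settling beforehand. Luminescence, 15 sec read, taken 44 h post-infection following a 15 min RT substrate incubation.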
Lassa entry inh – Lassa virus entry inhibition; Lassa virus pseudotype entry inhibition, cell reporter; Potency, µM (titrated, usually from 37.9 µM), most hits filed as inhibitors; 300,000 compounds, 1.2% hits; AID 540256; calls by dose curve; tested in HEK293 cells; further: nearly all actives have a fitted effect of over 50% in size
Marburg entry inh – inhibitors of Marburg virus binding or cell entry; 300,000 compounds, 1.8% hits; AID 540276; Marburg virus pseudotyped entry inhibition, cell reporter; Potency, µM (series often up to 37.8 µM), most hits filed as inhibitors; calls by dose curve; tested in HEK293 cells
VACV mCherry inh – inhibitors of vaccinia virus infection (mCherry reporter signal) | Vaccinia virus mCherry reporter infection, fluorescence | 310,000 compounds, 0.63% hits | Potency, µM (highest dose often 36.5 µM), actives largely listed as inhibitors; calls by dose curve; tested in A549 cells; further: nearly all actives have a fitted effect of over 35% in size
Vaccinia Venus – vaccinia inhibition (Venus reporter); Potency, µM (series often up to 36.5 µM), actives largely listed as inhibitors; 330,000 compounds, 0.46% hits; Vaccinia virus Venus reporter expression, fluorescence; calls by dose curve; tested in A549 cells; further: nearly all actives have a fitted effect of over 30% in size
Each line names hits and unclear results; the compound was inactive in the other large screens. Most compounds without a hit are left out; they make up all but 7.8% or so of the library.

CCn1c(SCC(=O)c2cccs2)nnc1-c1cccs1	Lassa entry inh inconclusive
CCCc1nc2c(=O)n(C)c(=O)nc-2n(C)n1	HCMV inh -99, HCV inhibitor 2.5µM, Lassa entry inh 1µM, Marburg entry inh inconclusive, VACV mCherry inh inconclusive, Vaccinia Venus 1µM
COc1ccc2oc(C(=O)c3ccccc3)c(NC(=O)CN3CCN(C)CC3)c2c1	HCMV inh inconclusive
Cc1cc(C(=O)Nc2cccc(-c3ccc(N4CCOCC4)nn3)c2)ccc1[N+](=O)[O-]	HCV inhibitor 10µM, Lassa entry inh inconclusive, Marburg entry inh inconclusive, VACV mCherry inh inconclusive
Cc1ccc(/C=C/c2nnc(-c3cccs3)o2)cc1	Lassa entry inh 10µM, Marburg entry inh 12µM
Cc1c(C(=O)N/N=C/C(C)C)[nH]c2ccc([N+](=O)[O-])cc12	HCMV inh -75, Lassa entry inh inconclusive
Cc1cc(Cl)c(OCCCN(C)C)c(Br)c1	Marburg entry inh inconclusive
Cc1nc2ccc(NC(=O)N(C)c3ccccc3)cc2s1	Lassa entry inh inconclusive
CCOC(=O)Cc1csc(NC(=S)NC(=O)c2ccc(Cl)cc2)n1	HCMV inh -84 (no result: VACV mCherry inh)
COc1ccccc1NC(=O)CC(c1ccc(OC(C)C)cc1)c1ccccc1OC (configuration not stated)	HCMV inh inconclusive, HCV inhibitor 11.2µM, Marburg entry inh inconclusive
COc1cccc(NC(=O)c2cnc(SCC(=O)N3CCOCC3)n(C)c2=O)c1	none (no result: HCV inhibitor, Marburg entry inh)
O=C(c1cccs1)c1no[n+]([O-])c1C(=O)c1cccs1	HCV inhibitor 10µM, Vaccinia Venus inconclusive (no result: HCMV inh)
O=C(CC(c1cccs1)N1Cc2ccccc2C1=O)Nc1ccc(F)c(Cl)c1 (configuration not stated)	none (no result: HCV inhibitor, Marburg entry inh)
C=C(C)CCCN1C=C(C(C)=O)C(c2ccccc2)NC1=O (configuration not stated)	none (no result: HCMV inh, HCV inhibitor, Lassa entry inh, VACV mCherry inh, Vaccinia Venus)
Oc1c(C(c2ccc(Cl)cc2)N2CCCC2)cc(Cl)c2cccnc12 (configuration not stated)	HCMV inh inconclusive, HCV inhibitor inconclusive, VACV mCherry inh 12.6µM, Vaccinia Venus inconclusive (no result: Lassa entry inh, Marburg entry inh)
O=C1c2cccc3c([N+](=O)[O-])ccc(c23)C(=O)N1c1ccccn1	HCMV inh -103, HCV inhibitor inconclusive, Lassa entry inh inconclusive, Marburg entry inh 10µM
Cc1ccc(N2C(=O)c3n[nH]c(C)c3C2c2ccc(Cl)cc2)cc1 (configuration not stated)	Marburg entry inh inconclusive (no result: HCV inhibitor)
CCC(C)(C)n1nnnc1C(c1cc2ccc(OC)cc2[nH]c1=O)N1CCN(C2CCCCC2)CC1 (configuration not stated)	HCV inhibitor inconclusive, Marburg entry inh 13µM (no result: VACV mCherry inh, Vaccinia Venus)
CCN(CC)CCCNC(=O)c1oc2c(c1C)-c1nn(Cc3ccc(Cl)cc3)cc1CC2	HCMV inh -97 (no result: HCV inhibitor, Marburg entry inh)
CCOC(=O)C1=C(O)/C(=C\c2ccc(CNC(=O)C(=O)Nc3ccccc3)o2)N=C1C	HCMV inh -74
COc1cc(C(=O)N/N=C(\C)Cc2ccccc2)cc(OC)c1OC	HCMV inh -91, HCV inhibitor inconclusive, Lassa entry inh inconclusive, Marburg entry inh inconclusive
CC(=O)N1CCN(c2ccc(NC(=O)c3ccc(N4CCCC4)c([N+](=O)[O-])c3)cc2Cl)CC1	HCMV inh -70.9, HCV inhibitor 10µM, Lassa entry inh inconclusive, Marburg entry inh inconclusive, VACV mCherry inh inconclusive
COc1ccc(NC(=O)N2CCC(CN3CCCC3)CC2)c(OC)c1	Lassa entry inh inconclusive (no result: HCV inhibitor, Marburg entry inh)
COc1ccc(NC(=O)COc2ccccc2C(=O)Nc2ccccc2)cc1	none (no result: HCMV inh, HCV inhibitor, Lassa entry inh, Marburg entry inh)
COc1ccccc1Oc1ccc(S(=O)(=O)N2CCOCC2)cc1S(=O)(=O)N1CCOCC1	none (no result: VACV mCherry inh)
O=C(CC1N=C2c3ccccc3N=C(SCc3ccccc3Cl)N2C1=O)NCCc1ccccc1 (configuration not stated)	none (no result: HCV inhibitor, Marburg entry inh)
Oc1[nH]c2ccccc2c1N=NC(=S)N1CCOCC1	HCV inhibitor 8.91µM (no result: HCMV inh, Lassa entry inh, Marburg entry inh, VACV mCherry inh, Vaccinia Venus)
O=C(C1CCC(=O)N(C2CCCC2)C1)N1CCN(Cc2cccc(Cl)c2)CC1 (configuration not stated)	HCMV inh -71.6
C[C@@H]1O[C@@H](O[C@H]2C[C@@H](O)[C@]3(CO)[C@@H]4C(CC[C@]3(O)C2)[C@@]2(O)CC[C@H](C3=CC(=O)OC3)[C@@]2(C)C[C@H]4O)[C@H](O)[C@H](O)[C@H]1O (some centres not stated)	Marburg entry inh 0.0316µM (no result: HCMV inh, HCV inhibitor, Lassa entry inh)
O=[N+]([O-])c1ccc(S(=O)(=O)Nc2nc3ccccc3nc2Nc2ccccc2)cc1	HCMV inh -80.5, HCV inhibitor inconclusive, Marburg entry inh inconclusive
O=C(C1CC1)N1CCc2cc(Br)cc(S(=O)(=O)Nc3ccc(C(F)(F)F)cc3)c21	Lassa entry inh inconclusive, Marburg entry inh inconclusive (no result: HCV inhibitor)
CCCN(CCC)C(=O)c1cc(S(=O)(=O)N2CCCCC2)c[nH]1	HCV inhibitor 4.5µM (no result: Lassa entry inh, Marburg entry inh)
COc1cc(NCCCCCCN)c2ncccc2c1OC	HCMV inh inconclusive, HCV inhibitor inconclusive, Lassa entry inh inconclusive, Marburg entry inh inconclusive
COCc1cc(C)n(CC(=O)Nc2cccc(C(C)=O)c2)c(=O)c1C#N	Marburg entry inh inconclusive (no result: HCV inhibitor)
O=C(CCS(=O)(=O)c1nc(-c2cccs2)cc(C(F)(F)F)n1)Nc1cc(Br)ccc1O	HCMV inh -100, Lassa entry inh inconclusive, Marburg entry inh inconclusive (no result: HCV inhibitor)
CO[C@H](C1CCCCC1)[C@H](C)/C=C/CC(=O)OCCCc1ccccc1	none (no result: HCMV inh, HCV inhibitor, Lassa entry inh, VACV mCherry inh, Vaccinia Venus)
Cc1ccc(CNc2ncnc(N)c2[N+](=O)[O-])cc1	HCMV inh -61 (no result: Lassa entry inh)
Cc1nnc(SCC(=O)N/N=C/c2ccc(-c3ccc(C)c(Cl)c3)o2)s1	HCMV inh -65, Lassa entry inh inconclusive
Clc1cccc(N2CCN(c3ncnc4c3nc3n4CCCC3)CC2)c1	Marburg entry inh inconclusive (no result: HCV inhibitor)
COc1ccc(OCC(=O)Nc2ccc(C)cc2)cc1	HCMV inh -96.6 (no result: VACV mCherry inh, Vaccinia Venus)
O=C1NCCOc2ccccc21	none (no result: HCV inhibitor, Lassa entry inh, Marburg entry inh, VACV mCherry inh, Vaccinia Venus)
